From PubChem BioAssay
Chlamy TAG = algal TAG accumulation induction | Chlamydomonas reinhardtii TAG, Nile Red fluorescence, 72 h | calls only at 10 µM (by protocol) | hit rate 0.84% among 44,000 | AID 1159537; call rule not given here;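 note: hits raise Nile Red signal meaning more stored TAG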
Of the large screens only hits and unclear results are named; the others gave an inactive call. The sample as a whole holds a higher share of hits than the screen did.

CCN1C(=O)CC(N2CCN(c3ccc(Cl)cc3)CC2)C1=O (stereo not drawn)	none
COc1ccc(C)cc1NC(=O)c1ccc(CN(c2ccccc2)S(C)(=O)=O)cc1	none
Cc1ccc(C(=O)Nc2nccs2)cc1Br	none
O=C(Nc1cc(Cl)ccc1Cl)c1ccncc1	none
C=CCc1cc(C)ccc1OCCOCCN1CCN(C)CC1	none
Cc1cc(OCCCCN2CCN(C)CC2)cc(C(C)C)c1	Chlamy TAG active
O=C(Nc1ccccc1C(=O)NCCc1ccccc1)c1ccncc1	none
CC(C)NC(=O)c1ccccc1NC(=O)c1ccc(Br)cc1	Chlamy TAG active
Cc1ccccc1C(=O)N1CCC(C(=O)Nc2ccc(Oc3ccccc3)cc2)CC1	none
COc1ccc(CN2CCN(Cc3cccc([N+](=O)[O-])c3)CC2)cc1	none
CSc1cnn(-c2ccccc2)c(=O)c1Cl	none
O=C(Nc1nc(-c2ccccc2)c(-c2ccccc2)o1)c1cccs1	none
O=C1C2C3CCC(C3)C2C(=O)N1c1nccs1 (stereo not drawn)	Chlamy TAG active
COc1ccc(OC)c(CN2CCN(Cc3ccc([N+](=O)[O-])cc3)CC2)c1	Chlamy TAG active
Cc1ccc(CN2CCC(C(=O)N3CCN(c4ccccc4F)CC3)CC2)cc1	none
CCCC(=O)Nc1ccc(-c2nc3ccccc3s2)cc1	none
CCOc1ccc(C(=O)Nc2nnc(C3CCCCC3)s2)cc1	none
OC(COc1ccc(Cl)cc1Cl)CN1CCN(Cc2ccccc2)CC1 (stereo not drawn)	Chlamy TAG active
COc1ccc(OC)c(CN2CCN(Cc3cc(OC)c(OC)c(OC)c3)CC2)c1	none
O=[N+]([O-])c1ccc(CN2CCC(N3CCCCC3)CC2)cc1	none
CC(=O)C1=C(C)Nc2sc(C(=O)c3cccc([N+](=O)[O-])c3)c(N)c2C1c1ccco1 (stereo not drawn)	none
COc1ccccc1OCC(=O)Nc1ccc(F)c(Cl)c1	none
O=C(Nc1ccc([N+](=O)[O-])cc1)c1ccccc1Cl	Chlamy TAG active
O=C(c1ccc2c(c1)OCO2)N1CCN(Cc2ccccc2)CC1	none
Cc1ccc(OCCN2CCCCC2)c(Br)c1	none
OC1CSc2nnnn2C1 (stereo not drawn)	none
Cc1c(NC(=O)C23CC4CC(CC(C4)C2)C3)c(=O)n(-c2ccccc2)n1C	none
CN(C)CCNCC12CC3CC(CC(C3)C1)C2	none
COc1ccccc1N1CCN(C2CCN(C3CCC(c4ccccc4)CC3)CC2)CC1 (stereo not drawn)	none
Cc1cccc(OCC(=O)Nc2cccc(NC(=O)c3ccccc3)c2)c1C	none
Cc1cc(Cl)ccc1OCCN1CCNCC1	none
CCCCN(CC)c1cnn(-c2ccccc2)c(=O)c1N	none
CN(CCO)C12CC3CC(CC(C3)C1)C2	none
CCOc1ccc(NC(=O)CN(c2ccccc2)S(=O)(=O)c2ccccc2[N+](=O)[O-])cc1	none
Cc1ccc(C)c(NC(=O)c2ccc(C)c(Br)c2)c1	none
Cc1onc(-c2ccccc2Cl)c1C(=O)NN	none
O=C(COc1ccc(Br)cc1)NC1CCCC1	none
CN1CCN(CCC(=O)Nc2ccccc2)CC1	none
COc1ccc(OC)c(CN2CCN(Cc3ccc(OC)c(OC)c3)CC2)c1	none
Cc1cc(C(C)(C)C)ccc1OCCCN1CCN(C)CC1	none
Cc1ccc(S(=O)(=O)n2cccn2)cc1	Chlamy TAG active
Cc1c(C(=O)Nc2ccccc2C(=O)NCc2ccccc2)cccc1[N+](=O)[O-]	Chlamy TAG active
CN(CCc1ccccc1)C1CCN(Cc2ccccc2)CC1	Chlamy TAG active
CCCCN(C)C1CCN(Cc2ccccc2)CC1	none
CC1CCCN(C2CCN(Cc3ccccc3)CC2)C1 (stereo not drawn)	none
CN1CCN(CCCCOc2ccc(C(=O)c3ccccc3)cc2)CC1	none
COc1ccccc1NC(=O)CN(c1ccc(I)cc1)S(C)(=O)=O	none
CCN(CC)CCOc1ccc(F)cc1	none
COc1ccc(CN2CCN(Cc3cc(OC)c(OC)cc3[N+](=O)[O-])CC2)cc1OC	none
O=C(Nc1ccccc1)c1ccc(Cl)c(S(=O)(=O)N2CCc3ccccc32)c1	none
Cc1cc(C)n(-c2nc(-c3ccc(C#N)cc3)cs2)n1	none
Cc1cc(Br)ccc1OCCN1CCN(C)CC1	none
CCN1CCN(C2CCC(C(C)(C)C)CC2)CC1 (stereo not drawn)	Chlamy TAG active
CCN1CCN(C2CCC(C)CC2)CC1 (stereo not drawn)	Chlamy TAG active
O=C(Nc1nc2ccccc2n1CCOc1ccccc1)c1ccccc1Cl	none
CC(C)Oc1ccc(Br)cc1/C=C(\C#N)c1nn(CCO)c(N)c1C#N	none
Cc1cc(Br)cc(C)c1NC(=O)COc1ccc([N+](=O)[O-])cc1	none
CN(CC(O)COCc1ccc2c(c1)OCO2)C1CCCCC1 (stereo not drawn)	none
CC(C)NC(=O)c1ccccc1NC(=O)c1ccc(Cl)cc1	Chlamy TAG active
COc1cc(NC(=O)c2ccc(C)cc2Cl)cc(OC)c1	none
c1ccc(OCCOCCn2nc3ccccc3n2)cc1	none
CSc1nc(SC)c2c3c(sc2n1)CN(C)CC3	none
O=C(Nc1ccc(Cc2ccncc2)cc1)c1ccc([N+](=O)[O-])cc1Cl	Chlamy TAG active
COc1ccc(C(=O)Nc2ccc(C(C)C)cc2)cc1[N+](=O)[O-]	none
COc1cccc(NC(=O)C(=O)NCc2cccc(C)c2)c1	none
Cc1nc2c(c(=O)[nH]1)C(c1ccccc1F)C(C#N)=C(N)O2 (stereo not drawn)	none
COc1ccc(-c2onc(C)c2-c2ccc3c(c2)OCCCO3)c(O)c1	none
C=CCc1cc(OC)ccc1OCCOCCN1CCN(C)CC1	none
COc1ccc(S(=O)(=O)Nc2ccccc2I)cc1	none
COCCNC(=O)Nc1ccc2nc(-c3ccccn3)c(-c3ccccn3)nc2c1	none
O=C(CCCc1ccccc1)NC1C2CC3CC(C2)CC1C3 (stereo not drawn)	none
Cc1cc(Cl)c(OCCCN2CCN(C)CC2)c(Br)c1	none
CN1CCN(CCOCCOc2ccccc2-c2ccccc2)CC1	none
O=[N+]([O-])c1ccc(OCC(O)CN(C2CCCCC2)C2CCCCC2)cc1 (stereo not drawn)	none
Cc1cc(Br)ccc1OCCCN1CCN(C)CC1	Chlamy TAG active
COc1ccc(CN2CCC(C(=O)N3CCN(c4cccc(C)c4C)CC3)CC2)cc1	none
CCN(CC)C(=O)C1CCCN(Cc2ccc(C)cc2)C1 (stereo not drawn)	none
Cc1cc(C)n(-c2ccccc2O)n1	none
Cc1c(C(=O)Nc2ccccc2C(N)=O)cccc1[N+](=O)[O-]	none
Cc1ccc(CN2CCCC(CO)C2)cc1 (stereo not drawn)	Chlamy TAG active
COc1ccc(-c2nnc(NC(=O)c3cccs3)s2)cc1OC	none
O=C(Nc1cccc(NC(=O)c2ccccc2Cl)c1)c1ccc([N+](=O)[O-])cc1	none
CCOc1ccc(C(=O)Nc2ccccc2C(C)C)cc1[N+](=O)[O-]	none
O=C(C1COc2ccccc2O1)N1CCN(Cc2ccccc2)CC1 (stereo not drawn)	Chlamy TAG active
Clc1cc(Br)ccc1OCCCCN1CCCC1	none
CC(=O)Nc1cccc(Oc2ccc(C)c(C)c2)c1	none
O=S(=O)(Nc1ccc(F)cc1)c1cc(Cl)ccc1Cl	none
COc1cccc(OC)c1C(=O)Nc1ccc([N+](=O)[O-])cc1	none
CN1CCN(Cc2ccc3c(c2)Cc2ccccc2-3)CC1	Chlamy TAG active
O=C(Nc1ccccc1C(=O)NCc1ccccc1)c1ccc(F)cc1	Chlamy TAG active
O=C1c2ccc(Oc3ccc4c(c3)C(=O)N(c3nccs3)C4=O)cc2C(=O)N1c1nccs1	none
CC(NC(=O)c1ccccc1[N+](=O)[O-])C1CC2CCC1C2 (stereo not drawn)	none
O=C(Nc1cccc(Cl)c1)c1ccc([N+](=O)[O-])cc1Cl	none
CCC(=O)Nc1ccc(O)c(-c2nc3cc(C)ccc3o2)c1	none
